# High-throughput results (PubChem)
# JMJD2A Tudor inh: inhibitors of human JMJD2A Tudor domain. AlphaScreen JMJD2A-Tudor / H3K4me3 peptide binding. 390,000 compounds, 4.4% hits. Potency, µM (titrated, usually from 114 µM), for inactives: at the top dose activity change, negative = inhibition, hits mostly inhibitors. O75164; note: % is set by controls: 0 for no effect and ±100 for the full control effect; nearly all actives have a fitted effect of over 50% in size
# G9a block: G9a (human) methyltransferase inhibition | Q96KQ7 | G9a H3K9 monomethylation, AlphaScreen, 2 h | Potency, µM (titrated, usually from 102 µM), without a hit: at the highest dose activity, negative = inhibition, most hits filed as inhibitors | 350,000 compounds, 8.8% hits | AID 504332; note: % is set by controls: 0 for no effect and ±100 for the full control effect; nearly all actives have a fitted effect of over 75% in size
# Target sequence (Q96KQ7 913-1193 limits assumed): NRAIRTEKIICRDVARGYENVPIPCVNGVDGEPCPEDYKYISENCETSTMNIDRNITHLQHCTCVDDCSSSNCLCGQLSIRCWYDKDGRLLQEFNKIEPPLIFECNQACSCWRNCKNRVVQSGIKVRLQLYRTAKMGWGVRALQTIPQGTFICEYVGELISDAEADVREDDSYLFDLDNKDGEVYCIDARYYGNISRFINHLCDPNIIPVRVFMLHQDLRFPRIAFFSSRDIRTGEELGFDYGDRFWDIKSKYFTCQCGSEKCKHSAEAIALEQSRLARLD
#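 G9a (20 nM) was preincubated 15 min with compound, then reacted 2 h at room temperature with 500 nM biotin-H3K9 peptide and 20 µM SAM. Monomethyl-H3K9 detected by AlphaScreen using anti-H3K9me1 antibody.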
# BAZ2B inh: blocks human BAZ2B | Q9UIF8 | AlphaScreen BAZ2B-H3K14Ac peptide displacement | Potency, µM (top dose mostly 114 µM), for inactives: at the top dose activity change, negative = inhibition, most hits filed as inhibitors | 360,000 compounds, 4.4% hits; note: % is set by controls: 0 for no effect and ±100 for the full control effect; nearly all actives have a fitted effect of over 60% in size
#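 AlphaScreen luminescence quantifies BAZ2B engagement of H3K14Ac peptide; the protein and biotinylated peptide are both at 50 nM final, buffer PBS pH 7.4 with 0.01% Tween-20, all steps at room temperature.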
# Sfp PPTase inh: blocks B. subtilis Sfp PPTase activity. AID 1490. Biochemical Sfp PPTase activity, qHTS. Potency, µM, for inactives: largest response in the series, negative = inhibition, hits mostly inhibitors. 310,000 compounds, 3.5% hits. Q9F4F7;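 note: the enzyme is Sfp with the accession as filed and its product quenches rhodamine fluorescence; 0% = enzyme reaction without inhibitor and -100% = no enzyme wells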
#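 Sfp 15 nM + cpd, 15 min RT; start w/ rhodamine-CoA 5 uM, BHQ-2-YbbR 12.5 uM (final); 50 mM Hepes pH 7.6, 10 mM MgCl2, 0.01% NP-40, 0.01% BSA; read 525/598 nm at 0 and 30 min.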
# HP1b binding inh: HP1-beta chromodomain-methylated histone interaction inhibition. P83916. AlphaScreen HP1-beta / biotin-H3K9me3 peptide binding. Potency, µM (doses to about 114 µM), inactives show at the top dose activity change, negative = inhibition, hits mostly inhibitors. 390,000 compounds, 0.56% hits; note: nearly all actives have a fitted effect of over 70% in size
# Target sequence (P83916 whole entry, looked up): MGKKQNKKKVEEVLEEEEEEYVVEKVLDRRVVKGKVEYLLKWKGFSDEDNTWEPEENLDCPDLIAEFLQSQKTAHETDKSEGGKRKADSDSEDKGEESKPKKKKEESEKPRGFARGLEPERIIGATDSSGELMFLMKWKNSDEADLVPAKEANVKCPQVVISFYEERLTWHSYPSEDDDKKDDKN
#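 HP1-beta protein (50 nM final) preincubated 30 min at room temperature with biotinylated H3(1-18)K9me3 peptide (50 nM) in PBS pH 7.4, 0.01% Tween-20, then compound added for 30 min. AlphaScreen streptavidin donor/nickel chelate acceptor beads (10 ug/mL final), 30 min dark, luminescence read.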
# * marks the source's active call; other numbers are inactive results; ? = inconclusive; · = no result shown; ! = a repeat was not active; [ ] = remark or other dose. This is a sample that favours compounds with a hit; in the whole collection about 12% have one here. Calls come from the whole dose curve; as a rule, active = well fitted curve in the direction sought with a large enough effect; inconclusive = small, poorly fitted or top-dose-only effect, or another doubt; inactive = no such curve, though single readings can be large; an effect the other way counts as inactive or inconclusive. Potency is the fitted concentration of half-maximal effect.
SMILES,JMJD2A Tudor inh,G9a block,BAZ2B inh,Sfp PPTase inh,HP1b binding inh
CC1=C[C@@H]2c3cccc4[nH]cc(c34)C[C@H]2N(C)C1,-22.5%,44.7µM*,-25.7%,-4.2%,1.3%[57 µM]
Cn1c(=O)cc(OCC(=O)N2CCN(C3CCCCC3)CC2)c2ccccc21,-19.0%,-1.3%[59 µM],5.7%,17.0%,29.9%
COc1cc(OC2CCN(C(C)=O)CC2)ccc1C(=O)N1CCC(N2C(=O)OCc3ccccc32)CC1,·,33.0%[59 µM],·,17.3%,·
CCN(CC)c1ccc(/C=C2\C(=O)NC(=S)N(c3ccc(OC)cc3OC)C2=O)o1,-25.7%,·,·,·,-15.1%
CCC(Oc1ccc(Cl)cc1)C(=O)OC1CC2CCC(C1)N2C (stereo not drawn),·,13.4%[59 µM],·,5.1%,·
Cc1cc(=O)[nH]c(SCc2nc3ccccc3c(=O)n2-c2ccccc2C)n1,-4.7%[57.1 µM],-3.2%,-17.5%,-6.3%,39.5%
Cc1cccc(N2C(=O)/C(=C/N3CCN(C(=O)c4ccco4)CC3)C(=O)NC2=S)c1,-18.3%,?,-2.5%,?,17.2%
C[C@@H]1O[C@@H](OC2CC(O)C3(CO)C4C(CCC3(O)C2)C2(O)CCC(C3=CC(=O)OC3)C2(C)C[C@H]4O)[C@H](O)[C@H](O)[C@H]1O (stereo partly drawn),·,29.1%[59 µM],·,6.3%,·
C[N+]1(C)CCc2cc3c(cc2C1C1OC(=O)c2c1ccc1c2OCO1)OCO3 (stereo not drawn),·,?,·,-10.6%,·
CNC(=O)Oc1ccc2c(c1)C1(C)CCN(C)C1N2C (stereo not drawn),·,·,·,-3.8%,·
CN(C)[C@@H]1C(=O)C(C(N)=O)=C(O)[C@@]2(O)C(=O)C3=C(O)c4c(O)cccc4[C@@](C)(O)[C@H]3[C@H](O)[C@@H]12,1.41µM*!,11.2µM*,2.82µM*,44.7µM*,3.98µM*!
O=C(O)c1cc[c]([Hg][Cl])cc1,0.891µM*,1µM*!,1.26µM*,·,?
COc1ccc(C(=O)N2CCC3(CC2)OCCO3)cc1,-1.4%,·,11.9%,5.4%,25.6%
C[C@@H]1CO1,·,·,·,3.7%,·
C(#CCN1CCCCC1)COCc1ccccc1,-4.5%,·,-13.9%,5.1%,49.2%
COC[C@]12CN(C=O)C3C4C(OC)C1[C@@]3(C1CC3(O)C(OC)C(O)C4(OC(C)=O)C1C3OC(=O)c1ccccc1)[C@@H](OC)CC2O (stereo partly drawn),·,·,·,8.3%,·
Cc1c(N=Nc2c(O)[nH]c(=S)[nH]c2=O)c(=O)n(-c2ccccc2)n1C,12.6µM*,2µM*,4.47µM*,44.7µM*,26.6%
Cn1cccc1-c1cccnc1,·,5.7%[59 µM],·,20.8%,·
O=C1NC(=O)N(c2ccc3c(c2)OCO3)C(=O)/C1=C\c1ccsc1,6.0%,·,-9.7%,35.5µM*,49.0%
CC(C)[C@H](NC(=O)[C@H](CCC(=O)O)NC(=O)[C@H](Cc1ccccc1)NC(=O)[C@@H](C)NC(=O)[C@@H](N)Cc1ccc(O)cc1)C(=O)N[C@H](C(=O)NCC(N)=O)C(C)C,·,·,·,8.3%,·
CCOc1ccc(N2C(=O)CC(=O)NC2=O)cc1,-2.7%,-7.5%[0.501 µM],-5.7%,3.0%,38.4%
Cc1cc(N(C)C)ccc1N=Nc1ccc(N)cc1,20µM*,·,·,·,44.7µM*
FC(F)(F)c1ccccc1CNCCc1c[nH]c2ccccc12,17.8µM*,22.4%[2.33 µM],44.7µM*,-8.6%,-13.3%
CN1CC(C(=O)c2ccc(Cl)cc2)C(c2ccccc2)C1 (stereo not drawn),-23.9%,44.7µM*,-16.1%,2.5%,-9.4%
O=C1CN=C(c2ccccc2)c2cc(Cl)ccc2N1CC1CC1,·,-39.3%[12.7 µM],·,16.4%,·
SMILES,JMJD2A Tudor inh,G9a block,BAZ2B inh,Sfp PPTase inh,HP1b binding inh
CN1C(=O)C(=Cc2ccc(SC3CCCCC3)o2)C(=O)N(C)C1=O,?,12.6µM*,56.2µM*,56.2µM*,?
CC1CCC(N2CCN(C(=O)COc3ccccc3)CC2)CC1 (stereo not drawn),3.98µM*,11.2µM*,50.1µM*,-22.9%,-17.6%
COC(=O)[C@@]1(Cc2ccccc2)[C@H]2c3cc(C(=O)N(C)C)[nH]c3C[C@H]2CN1C(=O)c1ccccc1,·,·,·,11.0%,·
COc1cc2c(cc1OC)C1C(=O)c3ccc4c(c3OC1CO2)CC(C(C)C)O4 (stereo not drawn),44.7µM*,·,·,·,-27.6%[57 µM]
Cc1ccc(NC(=O)CN2C(=O)CN=C(c3ccccc3)c3ccccc32)cc1,-17.7%,-3.2%[59 µM],-8.8%,·,23.0%
Cn1cccc1/C=C1/C(=O)NC(=O)N(C(C)(C)C)C1=O,-25.4%,8.9%[12.7 µM],-12.5%,-19.7%,12.1%
CN(C)C1C(=O)C(C(N)=O)=C(O)[C@@]2(O)C(=O)C3=C(O)c4c(O)cccc4[C@](C)(O)C3C(O)C12 (stereo partly drawn),·,?,·,-64.5%,·
CN1CC[C@@]2(CCCN(C(=O)Oc3ccccc3)C2)C1,·,-3.3%[12.7 µM],·,10.5%,·
O=c1c2cc(N3CCOCC3)ccc2[nH]c(=S)n1Cc1ccc(Cl)cc1,9.0%,23.7%,-18.4%,15.8µM*,47.8%
COc1ccc(CN2C(=O)CC(=O)NC2=S)cc1,-10.7%,70.8µM*,?,?,30.2%
CC1CC[C@@]2(OC1)O[C@@H]1[C@@H](O)[C@H]3C4CC[C@H]5C[C@@H](O[C@@H]6O[C@H](CO)[C@H](O[C@@H]7O[C@H](CO)[C@@H](O)[C@H](O[C@@H]8OC[C@@H](O)[C@H](O)[C@H]8O)[C@H]7O[C@@H]7O[C@H](CO)[C@@H](O)[C@H](O[C@@H]8O[C@H](CO)[C@@H](O)[C@H](O)[C@H]8O)[C@H]7O)[C@H](O)[C@H]6O)[C@H](O)C[C@]5(C)C4CC[C@]3(C)[C@H]1[C@@H]2C (stereo partly drawn),·,·,·,-0.9%,·
N#CCn1c(CCl)nc2ccccc2c1=O,-16.4%,56.2µM*,-13.5%,9.0%,18.6%
c1ccc2c(c1)c1cc[n+]2CCCCC[n+]2ccc(c3ccccc32)NCCCCCN1,·,·,·,-10.5%,·
COc1ccc(NS(=O)(=O)c2ccc(OCC(=O)N3CCN(C)CC3)cc2)cc1Cl,-4.1%,79.4µM*,-19.2%,15.3%,56.8%
Cc1ccccc1C(=O)Nc1sc2c(c1C(=O)O)CCC(C(C)(C)C)C2 (stereo not drawn),-34.9%,10µM*,?,·,-0.9%
Cc1cc(C)cc(N2C(=O)NC(=O)/C(=C\c3cccn3-c3ccccc3)C2=O)c1,-15.4%,?,-18.5%,-3.6%,17.6%
O=C1NC(=O)N(Cc2ccco2)C(=O)/C1=C\c1cccn1CCOc1ccc(Cl)cc1,?,-5.8%[59 µM],39.8µM*,44.7µM*,6.5%
COc1cc2c(cc1OC)C(C(=O)N1CCC3(CC1)OCCO3)C(c1ccccc1F)N(C)C2=O (stereo not drawn),3.1%[57.1 µM],0.794µM*,2.9%,-1.5%,20.4%
COc1cccc(-n2c(CN3CCN(C)CC3)nc3ccc([N+](=O)[O-])cc3c2=O)c1,-17.4%,?,-33.4%,7.94µM*,1.9%
COc1cc(C(=O)NCCSc2c(-c3ccccc3)[nH]c3ccccc23)cc(OC)c1OC,?,-6.6%[59 µM],-23.7%,·,5.4%
COc1cc2c(cc1O)C(Cc1ccc(O)cc1)NCC2 (stereo not drawn),-12.9%,79.4µM*,-29.1%,-4.4%,36.1%
COc1cccc(CCNCc2c(F)cccc2F)c1,?,7.94µM*,39.8µM*,-11.5%,?
CC[C@H]1CC2CN3CCc4c([nH]c5cc(OC)ccc45)[C@](C(=O)OC)(C2)[C@H]13,39.8µM*,·,·,·,-27.5%
CN(C)CCN(C(=O)c1ccc(S(=O)(=O)N2CCc3ccccc32)cc1)c1nc2ccc(F)cc2s1,?,3.55µM*,?,-1.4%,5.0%
CCN(CC)c1ccc(/C=C2\C(=O)NC(=S)N(C)C2=O)o1,-26.4%,12.0%[12.7 µM],?,-10.3%,-8.2%
COc1ccc(OCC(=O)N2CCN(C(C)C)CC2)cc1,1.41µM*,10µM*,56.2µM*,-19.3%,?
